Experimental findings from PubChem BioAssay (NCI) are described below.

Among the test systems are NCI-H23 lung; NCI-H226 lung; HOP-62 NSCLC; NCI-H460 lung; HOP-92 NSCLC; NCI-H522 lung; A549/ATCC NSCLC; 786-0 renal; COLO 205 colon; NCI-H322M lung.
Common to all, as to assay: NCI-60 one-dose screen, 48 h (100 = growth as untreated, 0 = no growth, -100 = all killed)
Conditions in all cases: 10 µM unless noted

This is part of a sample that, as a whole, favours compounds with a hit. Of some 83,000 tested, about 20% had one in any assay.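 For each line, cells grew in 96-well plates with the test compound present at a single concentration for 48 hours.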 A number with no mark means an inactive call. Activity calls are given as the source filed them. Rule for the calls: active = growth percent below 10; inactive = the rest.

Turning to `CN(C)C1C(=O)C(C(N)=O)=C(O)C2(O)C(=O)C3=C(O)c4c(O)cccc4C(C)(O)C3CC12.[Cl][Sb]([Cl])[Cl]` (stereo not drawn), the growth was 46.1% with NCI-H23 lung; 86.6% in the experiment with NCI-H226 lung; 45.8% in the experiment with HOP-62 NSCLC; 4.47% (active) in the experiment on NCI-H460 lung; -5.57% (active) in the experiment with HOP-92 NSCLC; 4.59% (active) with NCI-H522 lung. Further, the growth was 26.1% in the experiment with A549/ATCC NSCLC, 26.6% in the experiment on 786-0 renal and 96.5% with COLO 205 colon.

For the compound `COC(=O)[C@@H](C)C[C@H](Cc1ccccc1)NC(=O)c1csc(CC[C@H](C(C)C)N(C)C(=O)[C@@H](NC(=O)[C@H]2CCCCN2C)C(C)C)n1`, the growth in the experiment with NCI-H23 lung was 32.4%; in the experiment with NCI-H226 lung it was 50.2%; in the experiment with HOP-62 NSCLC, 21.7%; in the experiment on NCI-H460 lung, 6.76% (active); with HOP-92 NSCLC it was 52.8%; in the experiment on NCI-H522 lung it was -12.9% (active). The figures for the growth with A549/ATCC NSCLC, in the experiment with 786-0 renal and in the experiment with COLO 205 colon were 19%, 10.9% and -38.9% (active), respectively.

As to `Brc1ccc2c(c1)c(-c1nc(-c3c[nH]c4ncccc34)cs1)cn2CCN1CCOCC1`, the growth was 71.8% with NCI-H23 lung; 60.2% with NCI-H226 lung; 72.1% in the experiment with NCI-H322M lung; 60.4% in the experiment on HOP-62 NSCLC; 63.2% with NCI-H460 lung; 52.2% with HOP-92 NSCLC. Further, the growth with NCI-H522 lung is 76.1%; in the experiment on A549/ATCC NSCLC, 61.7%; with 786-0 renal, 67.5%; in the experiment with COLO 205 colon it was 64.3%.

On to `N#CCCNc1ccccc1`, for which the growth in the experiment on NCI-H23 lung is 110%; in the experiment with NCI-H226 lung, 106%; in the experiment on HOP-62 NSCLC it was 116%; with NCI-H460 lung it was 111%; in the experiment with HOP-92 NSCLC, 94.9%; with NCI-H522 lung, 92.8%. For the same compound, the figures for the growth in the experiment on A549/ATCC NSCLC, with 786-0 renal and in the experiment with COLO 205 colon were 113%, 120% and 118%, respectively.

In the case of `Cn1cc(C2=C(c3cn(C4CCN(Cc5ccccn5)CC4)c4ccccc34)C(=O)NC2=O)c2ccccc21`, the growth in the experiment with NCI-H23 lung is 53.6%; with NCI-H226 lung, 93.5%; in the experiment with HOP-62 NSCLC, 68%; in the experiment on NCI-H460 lung, 74.9%; in the experiment with HOP-92 NSCLC, 69.8%; in the experiment on NCI-H522 lung, 48.8%. In addition, the growth in the experiment with A549/ATCC NSCLC was 50.8%; with 786-0 renal it was 79.7%; in the experiment on COLO 205 colon it was 6.03% (active).

Consider `O=C1CNC(c2ccccc2)c2cc(Cl)ccc2N1` (stereo not drawn), for which the growth was 93.7% with NCI-H23 lung; 89.6% in the experiment with NCI-H226 lung; 92% in the experiment on HOP-62 NSCLC; 110% in the experiment on NCI-H460 lung; 107% with HOP-92 NSCLC; 69.3% in the experiment with NCI-H522 lung. Besides, the results for the growth in the experiment with A549/ATCC NSCLC, with 786-0 renal and in the experiment on COLO 205 colon were 95%, 109% and 116%, respectively.

On to `CC1=C(CCCNS(C)(=O)=O)C2=C(C)C3(CC3)[C@@](C)(O)C(=O)C2=C1`, for which the growth with NCI-H23 lung was -35.1% (active); in the experiment with NCI-H226 lung it was -44% (active); with HOP-62 NSCLC it was -20.5% (active); with NCI-H460 lung, 1% (active); in the experiment on HOP-92 NSCLC, -25.7% (active); in the experiment with NCI-H522 lung it was 6.89% (active). The growth is 2.7% (active) with A549/ATCC NSCLC, -17.6% (active) with 786-0 renal and -61% (active) in the experiment with COLO 205 colon.

On to `O=C1C2CC=CCC2C(=O)N1SC(Cl)(Cl)Cl` (stereo not drawn), for which the growth is 96.7% in the experiment on NCI-H23 lung; 106% with NCI-H226 lung; 95.9% with HOP-62 NSCLC; 103% with NCI-H460 lung; 64.7% in the experiment on HOP-92 NSCLC; -57.1% (active) in the experiment on NCI-H522 lung. Further, the values for the growth in the experiment on A549/ATCC NSCLC, in the experiment on 786-0 renal and in the experiment on COLO 205 colon were 108%, 97.7% and 87.5%, respectively.

For the compound `Cc1ccc(C(=O)NCCCOc2ccc(N)cc2Cl)cc1S(=O)(=O)F`, the growth in the experiment with NCI-H23 lung is 98.9%; in the experiment with NCI-H226 lung, 89%; with HOP-62 NSCLC, 89.1%; in the experiment with NCI-H460 lung it was 102%; in the experiment on HOP-92 NSCLC, 96.6%; in the experiment on NCI-H522 lung it was 73.5%. Also, the growth with A549/ATCC NSCLC is 90.1%; with 786-0 renal, 86%; in the experiment with COLO 205 colon, 105%.

Consider `N/C(=N/N=C/c1ccncc1)N[N+](=O)[O-]`, for which the growth with NCI-H23 lung was 99.5%; in the experiment on NCI-H226 lung it was 99.2%; in the experiment on NCI-H322M lung, 99.5%; in the experiment on HOP-62 NSCLC, 89.3%; with NCI-H460 lung it was 112%; in the experiment on HOP-92 NSCLC it was 115%. The growth was 101% in the experiment on NCI-H522 lung, 98.3% in the experiment with A549/ATCC NSCLC and 102% with COLO 205 colon.

Consider `Clc1cc(N2CC2)nc(N2CC2)n1`, for which the growth in the experiment with NCI-H23 lung was 56%; with NCI-H322M lung it was 103%; in the experiment with HOP-62 NSCLC it was 63.9%; in the experiment with NCI-H460 lung, 23.6%; with HOP-92 NSCLC, 68.4%; with NCI-H522 lung, 67.2%. The growth in the experiment on A549/ATCC NSCLC was 62.3%; in the experiment on 786-0 renal, 76.1%; in the experiment with COLO 205 colon, 81.3%.

As to `COc1ccc(C(=O)c2sc3nc4c(cc3c2N)N2CCC4CC2)cc1OC`, the growth in the experiment on NCI-H23 lung is 92.5%; in the experiment on NCI-H226 lung, 65.2%; in the experiment with HOP-62 NSCLC, 72.9%; with NCI-H460 lung, 103%; with HOP-92 NSCLC, 6.56% (active); in the experiment with NCI-H522 lung it was 82.4%. The values for the growth in the experiment on A549/ATCC NSCLC, with 786-0 renal and in the experiment on COLO 205 colon were 94.8%, 90.9% and 97.1%, respectively.

As to `CC1=C2[C@@H](CC1)[C@]1(C)O[C@@](C(C)C)(C[C@H]1O)[C@H]2OC(=O)C1CC1c1ccccc1` (stereo partly drawn), the growth in the experiment with NCI-H23 lung is 102%; in the experiment with NCI-H322M lung, 109%; with HOP-62 NSCLC, 81.7%; in the experiment on NCI-H460 lung, 102%; with HOP-92 NSCLC, 73.3%; with NCI-H522 lung, 72.7%. Further, the growth was 76.5% with A549/ATCC NSCLC, 97.9% in the experiment with 786-0 renal and 90.5% in the experiment with COLO 205 colon.
